# Data published in the OligoGym collection.
# Biological target: CD27
# Test: pooled miR-30 sensor sort-seq; sequence = guide strand
# Conditions: shRNA
# Further: reference of the scale not given here.
row,Sequence,sensor-assay potency score (higher = more potent)
1,AAGGATGCGAATAAAATCGGAG,-0.423
2,TTGGAAGAGGATCACACTCGGT,-0.746
3,AAAACAAGGAACATTCCAGAGA,-0.821
4,TTGTTTGATCTATATTTCCTTC,-0.475
5,TAAAATCGGAGCTGCACAGGGA,0.114
6,TTTGATCTATATTTCCTTCGTT,0.393

# Biological target: CD300E
# Test: as above
# Conditions: shRNA
row,Sequence,sensor-assay potency score (higher = more potent)
1,ACTGTCTGAATTTTGCACCAGT,-0.28
2,ATGACGTGTCGTACTGTCCTCG,-0.632
3,TTGTACATGCTCTCATACTGAC,-0.406
4,TTTTGGGTCAACACCTCCCCGG,-0.887
5,TGGTCTCTGATGGACACGCGGC,-1.67
6,ATACTGACACCACACTGTCAGA,-1.71
7,ATCATCTTCATTGAGGTTCTGC,0.407
8,TTGGGGTTGTAATTGCTGGGGA,-0.0469
9,TTTGGGTCAACACCTCCCCGGT,-1.29
10,TGAATTTTGGGTCAACACCTCC,-1.03
11,TTGGTCTCCACAATGCTCTCAC,0.408
12,TCACATGACGTGTCGTACTGTC,0.205

# Biological target: CD300LG
# Test: as above
# Conditions: shRNA
row,Sequence,sensor-assay potency score (higher = more potent)
1,TTCTTCTTCTGCATAGATGGTG,-0.287
2,TCCTGCACCAGTACTTCCGGTG,-1.28
3,TTCTACTTTTCTCTCTAGCCAC,-0.61
4,TAGATGGTGCCAGAGCAGCGAG,-1.7
5,TCTTCTGCATAGATGGTGCCAG,-0.529
6,TATCCCTGCAATGTGCACCTGA,0.23
7,TCTTCTTCTGCATAGATGGTGC,-0.808
8,TCTGTGTTAGACACCTACGTGC,0.23
9,TTTTCTTCATCATTTTTCCAAA,-1.26
10,TTGGTGTCGCAGACAGAGCAGA,-1.29
11,TTCCCTGTAGGTGCACTGCAGG,-0.985
12,TTCCTGCACCAGTACTTCCGGT,-1.16

# Biological target: CD320
# Test: as above
# Conditions: shRNA
row,Sequence,sensor-assay potency score (higher = more potent)
1,TAGTCCGAGGCCGAGCAGCAGC,-1.57
2,TCCACAGCCGAGCTCGTCGCTG,-1.78
3,AATGCAGTCATCGCTCAGCGTG,-1.16
4,TCTCATTGGTTCCACAGCCGAG,-1.57
5,TCGCTGCAGTCCAAGTCCCTGT,-1.39
6,TTCTGTTCTGACAGCAGCAGGG,-0.457
7,TTGCACTGAGCACCGCAGCAGC,-1.06
8,TTCCGGGAGGATCTCATTGGTT,-1.44
9,TCATCGCTGCCATCGCTGCAGT,-1.32
10,ATGCAGTCATCGCTCAGCGTGC,-1.64
